In PubChem BioAssay (NCATS) one finds outcome data, which are given here for 37 compounds.

Each structure is given as a SMILES string. Results filed as inconclusive are left out. Active and inactive are the calls of the source. Calls come from the whole dose curve; as a rule, active = well fitted inhibition curve with a large enough effect; inconclusive = small, poorly fitted or top-dose-only effect; inactive = no such curve, though single readings can be large or run the other way.

The experiment can be described thus: qHTS assay for measurement of the activity of small molecule inhibitors on Zika virus induced Caspase-3 activity in human iPSC derived neural progenitor cells (hNPCs) (AID 1224857). Note: nearly all actives have a fitted effect of over 65% in size. The conditions noted are these: hNPCs ZIKV-induced caspase-3/7, Caspase-Glo luminescence, 6 h; series mostly up to 45.7 µM. The essentials: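 Human iPSC-derived neural progenitor cells pretreated 1 hr with compounds, then infected with Zika virus (2 FFU/cell) for 6 hours at 37 C. Caspase-3/7 measured by Caspase-Glo luminescence; % inhibition calculated from induction scaled to uninfected (0%) and infected (100%) wells.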
On the technique in general: In qHTS, concentration-response curves come from the screen itself.
Consider `CCN(Cc1ccncc1)C(=O)C(CO)c1ccccc1` (configuration not stated), for which the outcome was inactive.
Consider `CC(=O)Oc1cc(C(C)C)c(OCCN(C)C)cc1C`, for which the call was inactive.
Consider `COc1cc(C(=O)OCCCN2CCCN(CCCOC(=O)c3cc(OC)c(OC)c(OC)c3)CC2)cc(OC)c1OC`, for which the compound was called inactive.
The same measure for `CN(C)CCCN1c2ccccc2Sc2ccccc21`: “inactive”; for `COCCCC/C(=N\OCCN)c1ccc(C(F)(F)F)cc1`: “inactive”.
The same measure for `CN(C)CCOC(=O)COc1ccc(Cl)cc1`: “inactive”.
Take `COc1ccc(CCN(C)CCCC(C#N)(c2cc(OC)c(OC)c(OC)c2)C(C)C)cc1OC` (configuration not stated): the compound was called inactive.
For `CCCN(CCC)CCc1cccc2c1CC(=O)N2` the value was “inactive”; for `CCOC(=O)c1cnc2c(cnn2CC)c1NN=C(C)C`, “inactive”; for `CC(C(=O)O)c1ccc(CC2CCCC2=O)cc1` (configuration not stated), “inactive”.
With `CC(C)(C)NCC(O)c1cc(O)cc(O)c1` (configuration not stated), the call was inactive.
The same measure for `Cc1ccc(/C(=C\CN2CCCC2)c2ccccn2)cc1`: “inactive”.
For `CCC(=O)c1ccc2c(c1)N(CCCN(C)C)c1ccccc1S2` the value was “inactive”.
Consider `O=C(O)CN(CCOCCOCCN(CC(=O)O)CC(=O)O)CC(=O)O`, for which the compound was classed as inactive.
In the case of `CN(C)C/C=C(/c1ccc(Br)cc1)c1cccnc1`, the compound was called inactive.
Consider `NC(Cc1ccc(Cl)cc1)C(=O)O` (configuration not stated), for which the compound was called inactive.
For `OC(CCN1CCCCC1)(c1ccccc1)C1CCCCC1` (configuration not stated) the value was “inactive”; for `NC(N)=N/N=C/c1c(Cl)cccc1Cl`, “inactive”; for `NS(=O)(=O)c1cc2c(cc1Cl)NC(C1CC3C=CC1C3)NS2(=O)=O` (configuration not stated), “inactive”.
In the case of `O=C1CC2(CCCC2)CC(=O)N1CCCCN1CCN(c2ncccn2)CC1`, the outcome was inactive.
The same measure for `CCCC(C(=O)OCCN(CC)CC)(c1ccccc1)c1ccccc1`: “inactive”; for `CN(C)[C@@H]1C(=O)C(C(N)=O)=C(O)[C@@]2(O)C(=O)C3=C(O)c4c(O)ccc(Cl)c4[C@@H](O)[C@H]3C[C@@H]12`: “inactive”; for `CC(C)NNC(=O)c1ccncc1`: “inactive”.
Consider `CCCCCCCC/C=C\CCCCCCCC(=O)NCc1ccc(O)c(OC)c1`, for which the compound was classed as inactive.
In the case of `COC(=O)C1=C(C)NC(C)=C(C(=O)OCCN(C)Cc2ccccc2)C1c1cccc([N+](=O)[O-])c1` (configuration not stated), the compound was classed as inactive.
With `CCN(CC)CC(=O)Nc1c(C)cccc1C`, the result was inactive.
`CO[C@@]1(NC(=O)CSCC#N)C(=O)N2C(C(=O)O)=C(CSc3nnnn3C)CS[C@@H]21`: the compound was classed as inactive.
Take `CC1=C(C)C(=O)C(CCCCC#CCCCC#CCO)=C(C)C1=O`: the outcome was inactive.
The same measure for `C#CCN(C)CCCOc1ccc(Cl)cc1Cl`: “inactive”; for `CCCCNc1ccc(C(=O)OCCN(C)C)cc1`: “inactive”; for `C[N+](C)(C)CCCCCCCCCC[N+](C)(C)C`: “inactive”.
Take `C[C@]12CCC(=O)C=C1CC[C@@H]1[C@@H]2CC[C@@]2(C)[C@H]1CC[C@]2(O)C(=O)CO`: the call was inactive.
For `O=C(CCNNC(=O)c1ccncc1)NCc1ccccc1` the value was “inactive”; for `COC(=O)C1=C(C)NC(C)=C(C(=O)OC(C)(C)CN(C)CCC(c2ccccc2)c2ccccc2)C1c1cccc([N+](=O)[O-])c1` (configuration not stated), “inactive”.
As for `CC(C)(C)c1ccc(C(=O)CCCN2CCC(OC(c3ccccc3)c3ccccc3)CC2)cc1`, the call was inactive.
`CCOC(=O)C1=C(C)NC(C)=C(C(=O)OC)C1c1cccc(Cl)c1Cl` (configuration not stated): the outcome was inactive.
For `CNC1(C)C2CCC(C2)C1(C)C` (configuration not stated) the value was “inactive”.
